Results: PubChem BioAssay
Values without a mark were called inactive. How the calls were made is not given here.

Molecular target: Pantothenate synthetase (Mycobacterium tuberculosis (strain ATCC 25618 / H37Rv)) (UniProt P9WIL5)
Assay: Recombinant Mtb pantothenate synthetase (PanC) inhibitors, coupled enzyme, confirmatory (AID 375);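 further: 0% = full reaction with vehicle and 100% = no enzyme background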
Conditions: coupled enzyme assay; at 10 µM, hits give high values

Sequence of Pantothenate synthetase (Mycobacterium tuberculosis (strain ATCC 25618 / H37Rv)) (P9WIL5 whole entry, looked up): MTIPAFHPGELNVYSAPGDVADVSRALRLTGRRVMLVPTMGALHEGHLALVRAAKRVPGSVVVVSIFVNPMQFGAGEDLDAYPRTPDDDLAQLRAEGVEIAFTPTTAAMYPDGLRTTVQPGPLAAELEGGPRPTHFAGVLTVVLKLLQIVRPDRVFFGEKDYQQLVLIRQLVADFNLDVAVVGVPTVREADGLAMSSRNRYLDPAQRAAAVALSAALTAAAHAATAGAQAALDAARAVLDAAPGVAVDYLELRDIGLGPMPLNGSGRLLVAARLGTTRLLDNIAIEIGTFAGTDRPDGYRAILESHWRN

Structure (SMILES) | inhibition
CCn1c(SCC(=O)NC)nnc1C(C)C | 2%
O=C(CCN1CCN(CCO)CC1)Nc1ccc(OCc2ccccc2)cc1 | 6%
O=C(O)CCCc1ccccc1 | 0%
COc1ccc(CC(=O)Nc2c3c(nn2-c2cccc(Cl)c2)CS(=O)C3)cc1 (stereo not given) | 7%
CC(C)CCNC(=O)[C@H](CC(C)C)NC(=O)[C@H]1O[C@@H]1C(=O)O | 0%
CC(C)CNC(=O)c1ccccc1NC(=O)CN(c1ccc2c(c1)OCCO2)S(C)(=O)=O | 0%
CC1(C)C2CCC1(C)C(OC(=O)CSc1nc(N)cc(=O)[nH]1)C2 (stereo not given) | 0%
O=C(CSc1nnnn1-c1ccc(Cl)cc1)NC(=O)Nc1ccc2c(c1)OCCO2 | 2%
CCCC(=O)Nc1cc(C)c2c(=O)oc3ccccc3c2n1 | 2%
Cc1ccc(NCC(O)C(O)C(O)CO)cc1C (stereo not given) | 0%
C=CCNC(=O)c1cccc(Br)c1 | 8%
CCCCCSc1nc2c(cnn2-c2ccccc2)c(=O)[nH]1 | 11%
O=C(c1ncc[nH]1)c1ccccc1C(=O)N1CCOCC1 | 1%
Cn1c(C(=O)N2CCN(C(=O)c3ccco3)CC2)cc2c(=O)n3ccccc3nc21 | 9%
CCn1c(C)nc2cc(C(=O)OC(C(F)(F)C(F)F)C(F)(F)C(F)F)ccc21 | 0%
Cc1c(C(=O)NCc2cccnc2)oc2ccc(S(=O)(=O)N3CCCCC3)cc12 | 0%
O=C(CN1CCN(C2CCCCC2)CC1)Nc1ccccc1-c1ccccc1 | 6%
Cn1cnc2c(N3CCCCC3)nccc21 | 0%
CC(=O)OCC(=O)[C@@]1(O)CC[C@H]2[C@@H]3CCC4=CC(=O)CC[C@]4(C)[C@H]3C(=O)C[C@@]21C | 0%
CC1CCCN(S(=O)(=O)c2ccc(C(=O)Nc3nnc(-c4ccccc4Cl)o3)cc2)C1 (stereo not given) | 0%

Structure (SMILES) | inhibition
COC(=O)c1ccc(-c2sc3nc(N4CCOCC4)c4c(c3c2N)CCCC4)o1 | 0%
Cc1ccc(CNC(=O)c2coc(=O)c3ccccc23)o1 | 0%
CN(CC(=O)Nc1ccccc1Cl)C(=O)COC(=O)CNC(=O)c1ccc(Br)o1 | 0%
O=C(c1ccco1)N1CCN(C(=O)C2CC(c3ccc(F)cc3)=NO2)CC1 (stereo not given) | 0%
CN1CCCc2cc(C#N)c(=O)[nH]c21 | 5%
O=C(O)CCn1c(=O)c2ccccc2c2ccccc2c1=O | 1%
COc1ccccc1N1CCN(c2cc(N3CCCC3)nc(C)n2)CC1 | 0%
O=c1c[n+]([O-])c2ccccc2n1OCc1c(F)cccc1F | 4%
COc1cc(NC(=O)CN(c2cc(C)cc(C)c2)S(=O)(=O)c2c(C)noc2C)cc(OC)c1 | 0%
O=C(CSc1nnc(-c2cccnc2)o1)Nc1ccccn1 | 0%
COc1ccc(OCC(=O)N2CCN(C(=O)c3cccs3)CC2)cc1 | 5%
CCOC(=O)C1(CC)NC(c2cccc(F)c2)C2C(=O)N(CC)C(=O)C21 (stereo not given) | 0%
CC(NS(=O)(=O)c1ccc(F)cc1)C(c1cccs1)N1CCN(C)CC1 (stereo not given) | 0%
Cc1ccc2[nH]c3c(=O)n(CCCN4CCN(C)CC4)cnc3c2c1 | 4%
CCOc1cc(C2CC(=O)N3CN(C4CCCCC4)CSC3=C2C#N)ccc1O (stereo not given) | 0%
CCn1c(C(=O)OC)cc2c1ccn2-c1ccc(F)cc1 | 0%
CCOC(=O)c1ccc(NC(=O)N2CCN(CCc3ccccc3)CC2)cc1 | 0%
CN(C)S(=O)(=O)n1cnc(-c2ccccc2)c1-c1ccccc1 | 4%
COC(=O)CCCCCNc1ccc(C(=O)OC)cc1N | 0%
Nc1sccc1C(=O)c1ccccc1 | 4%
